Experimental data from PubChem BioAssay.
“And” between values parts separate entries of the source, which are not always exact repeats. Identical values can stand only once. The source made the active and inactive calls.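 How the source made its calls, unless noted: active means compounds whose cell count with miR-34 switched on is under 0.7 times the count with it off; inactive means the rest.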

Tests used:
[1] = sensitizers of A549 cells to miR-34 induction, primary screen, imaging, A549 dox-inducible miR-34, nuclei and caspase counts (AID 1347080); details: A549 miR-34 inducible, Hoechst nuclei count, 48 h
[2] = survival rescue of mitochondrial mutant cells in low glucose, primary screen, MELAS cybrids, Rieske KO mouse fibroblasts, CellTiter-Glo (AID 1508586;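 active means mean z-score across replicates of 1.96 or higher in either the MELAS or the Rieske mutant cell line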;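 further: z relative to plate mean and SD of compound and empty wells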)
[3] = target: NAD(+) hydrolase SARM1 (Homo sapiens) (UniProt Q6SZW1); assay: SARM1 TIR NADase inhibitors, cell lysate, NAD-Glo luminescence (AID 1508614;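 active means compound whose remaining NAD level is above about 45 nM, limit read from the data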); details: SAM-TIR HEK293T lysate NADase, at 1 µM, stronger effect = higher value
Sequence of NAD(+) hydrolase SARM1 (Homo sapiens) (Q6SZW1 whole entry, looked up, the tested form may be a part): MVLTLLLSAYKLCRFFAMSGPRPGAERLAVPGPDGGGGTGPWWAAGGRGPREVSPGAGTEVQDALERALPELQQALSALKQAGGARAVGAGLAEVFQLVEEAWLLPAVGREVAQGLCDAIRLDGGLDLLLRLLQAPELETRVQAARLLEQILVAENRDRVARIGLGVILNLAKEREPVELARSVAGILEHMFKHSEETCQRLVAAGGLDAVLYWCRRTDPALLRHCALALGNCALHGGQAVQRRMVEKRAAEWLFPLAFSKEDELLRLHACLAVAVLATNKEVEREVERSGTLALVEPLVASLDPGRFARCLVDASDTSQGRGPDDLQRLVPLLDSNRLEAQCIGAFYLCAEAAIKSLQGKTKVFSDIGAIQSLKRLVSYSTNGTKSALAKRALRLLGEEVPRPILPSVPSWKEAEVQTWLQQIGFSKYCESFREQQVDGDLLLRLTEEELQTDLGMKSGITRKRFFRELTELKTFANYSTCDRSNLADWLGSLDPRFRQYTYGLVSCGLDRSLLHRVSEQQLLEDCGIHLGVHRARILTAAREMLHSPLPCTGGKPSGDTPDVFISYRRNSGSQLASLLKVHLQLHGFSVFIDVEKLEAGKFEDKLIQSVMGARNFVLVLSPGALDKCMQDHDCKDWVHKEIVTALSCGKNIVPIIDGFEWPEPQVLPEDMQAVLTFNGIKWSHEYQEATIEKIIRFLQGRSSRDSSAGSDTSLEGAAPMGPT

[4] = target: Mitogen-activated protein kinase 7 (Homo sapiens) (UniProt Q13164); assay: ERK5 transactivation activators in reporter cells, primary screen, cell-based, HTS (AID 1508626;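 active means luciferase signal above three times the same-plate solvent-only control wells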;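 further: luciferase driven by Gal4-ERK5 fusion binding five Gal4 sites before minimal TATA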); details: HeLa Gal4-ERK5 transactivation, 18 h, at 5 µM, stronger effect = higher value
Sequence of Mitogen-activated protein kinase 7 (Homo sapiens) (Q13164 whole entry, looked up, the tested form may be a part): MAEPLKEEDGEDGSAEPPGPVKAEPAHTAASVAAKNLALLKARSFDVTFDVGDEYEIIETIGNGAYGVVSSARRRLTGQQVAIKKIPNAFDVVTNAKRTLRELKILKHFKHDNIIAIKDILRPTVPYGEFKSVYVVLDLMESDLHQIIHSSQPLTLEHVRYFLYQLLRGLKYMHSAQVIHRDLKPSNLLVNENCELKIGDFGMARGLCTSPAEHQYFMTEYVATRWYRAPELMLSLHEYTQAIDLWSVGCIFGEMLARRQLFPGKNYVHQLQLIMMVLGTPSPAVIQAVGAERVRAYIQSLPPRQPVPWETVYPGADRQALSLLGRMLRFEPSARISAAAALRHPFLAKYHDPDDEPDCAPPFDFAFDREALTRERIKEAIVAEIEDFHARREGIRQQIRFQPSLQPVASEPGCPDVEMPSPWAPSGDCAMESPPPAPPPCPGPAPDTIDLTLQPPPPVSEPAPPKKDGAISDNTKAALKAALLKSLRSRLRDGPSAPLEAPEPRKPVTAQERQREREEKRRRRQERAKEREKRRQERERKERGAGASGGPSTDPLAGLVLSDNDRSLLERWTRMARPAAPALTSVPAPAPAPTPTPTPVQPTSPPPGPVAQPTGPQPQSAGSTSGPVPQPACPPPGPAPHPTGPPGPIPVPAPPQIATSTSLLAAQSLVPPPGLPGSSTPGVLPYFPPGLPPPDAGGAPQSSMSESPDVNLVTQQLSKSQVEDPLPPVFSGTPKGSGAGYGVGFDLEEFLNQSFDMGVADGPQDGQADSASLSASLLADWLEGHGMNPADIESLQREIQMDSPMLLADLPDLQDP

[5] = stronger effect = lower value, cell number ratio, induced over uninduced
[6] = measured here: relative caspase fold change +Dox/-Dox
[7] = measured here: total cells with miR-34 induction, stronger effect = lower value
[8] = measured here: total cells without miR-34 induction
[9] = MELAS cybrid survival, CellTiter-Glo 48 h, stronger effect = higher value
[10] = Rieske KO mouse fibroblast survival, CellTiter-Glo 72 h

O=C1c2cccc(O)c2C(=O)c2c(O)cccc21
fold change [1, 5]: 0.868 (inactive)
fold change [1, 6]: 4.67
cell count [1, 7]: 9530
cell count [1, 8]: 11000
z-score [2, 9]: 0.3 (inactive)
z-score [2, 10]: 0.397
remaining NAD [3]: 10 nM (inactive)
luciferase signal [4]: 176 AU (inactive)

Cc1c(NC(C)C)c(=O)n(-c2ccccc2)n1C
fold change [1, 5]: 0.876 (inactive)
fold change [1, 6]: 1.14
cell count [1, 7]: 8020
cell count [1, 8]: 9170
z-score [2, 9]: -0.485 (inactive)
z-score [2, 10]: -0.708
remaining NAD [3]: 10 nM (inactive)
luciferase signal [4]: 56 AU (inactive)

CN(C)CCOC(=O)C(c1ccccc1)C1(O)CCCC1 (configuration not stated)
fold change [1, 5]: 0.97 (inactive) and 0.896 (inactive)
fold change [1, 6]: 0.779 and 1.74
cell count [1, 7]: 9700 and 10300
cell count [1, 8]: 10000 and 11500
z-score [2, 9]: 0.757 (inactive)
z-score [2, 10]: 0.693
remaining NAD [3]: 10 nM (inactive)
luciferase signal [4]: 104 AU (inactive)

NS(=O)(=O)c1cc2c(cc1Cl)NC(CSCc1ccccc1)=NS2(=O)=O
fold change [1, 5]: 0.856 (inactive) and 0.772 (inactive)
fold change [1, 6]: 1.39 and 1.03
cell count [1, 7]: 8870 and 9840
cell count [1, 8]: 10400 and 12800
z-score [2, 9]: 0.425 (inactive)
z-score [2, 10]: -0.312
remaining NAD [3]: 10 nM (inactive)
luciferase signal [4]: 88 AU (inactive)

Nc1c2ccccc2nc2ccccc12
fold change [1, 5]: 2.19 (inactive)
fold change [1, 6]: 1
cell count [1, 7]: 782
cell count [1, 8]: 356
z-score [2, 9]: 2.4 (active)
z-score [2, 10]: -1.96
remaining NAD [3]: 10 nM (inactive)
luciferase signal [4]: 92 AU (inactive)

CCCCOC(=O)c1ccc(N)cc1
fold change [1, 5]: 0.764 (inactive) and 0.971 (inactive)
fold change [1, 6]: 1.56 and 1.88
cell count [1, 7]: 6730 and 8980
cell count [1, 8]: 8820 and 9260
z-score [2, 9]: 0.902 (inactive)
z-score [2, 10]: -0.282
remaining NAD [3]: 10 nM (inactive)
luciferase signal [4]: 56 AU (inactive)

CN1CCC(=C2c3ccccc3Sc3ccccc32)CC1
fold change [1, 5]: 0.873 (inactive)
fold change [1, 6]: 1.16
cell count [1, 7]: 7410
cell count [1, 8]: 8480
z-score [2, 9]: 0.363 (inactive)
z-score [2, 10]: 0.395
remaining NAD [3]: 83 nM (active)
luciferase signal [4]: 64 AU (inactive)

CCOc1ccc(Cc2nccc3cc(OCC)c(OCC)cc23)cc1OCC
fold change [1, 5]: 0.917 (inactive)
fold change [1, 6]: 1.32
cell count [1, 7]: 5900
cell count [1, 8]: 6440
z-score [2, 9]: 0.91 (inactive)
z-score [2, 10]: 1.27
remaining NAD [3]: 10 nM (inactive)
luciferase signal [4]: 68 AU (inactive)

CCOC(=O)OC(C)OC(=O)[C@@H]1N2C(=O)[C@@H](NC(=O)[C@H](N)c3ccccc3)[C@H]2SC1(C)C (some centres not stated)
fold change [1, 5]: 0.838 (inactive)
fold change [1, 6]: 1.63
cell count [1, 7]: 8230
cell count [1, 8]: 9820
z-score [2, 9]: 0.0142 (inactive)
z-score [2, 10]: -0.106
remaining NAD [3]: 10 nM (inactive)
luciferase signal [4]: 76 AU (inactive)

CCN(CC)CCNc1ccc(CO)c2sc3ccccc3c(=O)c12
fold change [1, 5]: 0.933 (inactive) and 0.872 (inactive)
fold change [1, 6]: 1.29 and 1.89
cell count [1, 7]: 3110 and 3390
cell count [1, 8]: 3340 and 3880
z-score [2, 9]: 4.63 (active)
z-score [2, 10]: 0.873
remaining NAD [3]: 10 nM (inactive)
luciferase signal [4]: 36 AU (inactive)

CC(N)CCCC(C)(C)O (configuration not stated)
fold change [1, 5]: 0.926 (inactive)
fold change [1, 6]: 1.29
cell count [1, 7]: 8630
cell count [1, 8]: 9320
z-score [2, 9]: 0.045 (inactive)
z-score [2, 10]: 0.396
remaining NAD [3]: 10 nM (inactive)
luciferase signal [4]: 160 AU (inactive)

Cc1c(Nc2ncccc2C(=O)O)cccc1C(F)(F)F
fold change [1, 5]: 0.839 (inactive) and 0.931 (inactive) and 0.832 (inactive)
fold change [1, 6]: 1.09 and 0.676 and 4.07
cell count [1, 7]: 7890 and 7810 and 10300
cell count [1, 8]: 9410 and 8390 and 12400
z-score [2, 9]: -0.0893 (inactive) and -0.97 (inactive)
z-score [2, 10]: 0.0703 and 0.938
remaining NAD [3]: 10 nM (inactive)
luciferase signal [4]: 44 AU (inactive)

O=C(COc1ccc(Cl)cc1)N1CCN(Cc2ccc3c(c2)OCO3)CC1
fold change [1, 5]: 0.875 (inactive)
fold change [1, 6]: 1.39
cell count [1, 7]: 8260
cell count [1, 8]: 9440
z-score [2, 9]: 0.452 (inactive)
z-score [2, 10]: 0.138
remaining NAD [3]: 10 nM (inactive)
luciferase signal [4]: 84 AU (inactive)

Nc1ccc(S(=O)(=O)Nc2ccc(Cl)nn2)cc1
fold change [1, 5]: 0.789 (inactive) and 0.924 (inactive)
fold change [1, 6]: 1.6 and 3.43
cell count [1, 7]: 7930 and 11400
cell count [1, 8]: 10000 and 12300
z-score [2, 9]: 0.0891 (inactive)
z-score [2, 10]: 0.0567
remaining NAD [3]: 10 nM (inactive)
luciferase signal [4]: 168 AU (inactive)
